Results as given in the supplement of paper PMC10681739.

Target: RUNX1 (UniProt Q01196)
Experiment: RUNX1 binding intensity (PBM fluorescence) in presence of ETS1, normalised to RUNX1-only experiment (arbitrary fluorescence units); higher = stronger binding
Conditions: RUNX1 concentration 2 nM; ETS1 concentration 25 nM
Experimental: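 Cooperative gcPBM on 36-bp genomic probes with neighbouring ETS1 and RUNX1 sites. Recombinant human RUNX1 (2 nM) was incubated alone or with ETS1 (25 nM) and detected with anti-RUNX1 antibody plus Alexa488 secondary. Values are medians over 4 replicate spots; the RUNX1+ETS1 data were normalised to the RUNX1-only data. The probes sit in constant array flanks that are not printed.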
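Note: Full-length recombinant human ETS1 or RUNX1 bound to double-stranded 36-bp genomic probes on microarrays, detected by protein-specific primary antibody and Alexa488 secondary, spot fluorescence as median of four replicate spots.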

Sequence of RUNX1 (Q01196 whole entry): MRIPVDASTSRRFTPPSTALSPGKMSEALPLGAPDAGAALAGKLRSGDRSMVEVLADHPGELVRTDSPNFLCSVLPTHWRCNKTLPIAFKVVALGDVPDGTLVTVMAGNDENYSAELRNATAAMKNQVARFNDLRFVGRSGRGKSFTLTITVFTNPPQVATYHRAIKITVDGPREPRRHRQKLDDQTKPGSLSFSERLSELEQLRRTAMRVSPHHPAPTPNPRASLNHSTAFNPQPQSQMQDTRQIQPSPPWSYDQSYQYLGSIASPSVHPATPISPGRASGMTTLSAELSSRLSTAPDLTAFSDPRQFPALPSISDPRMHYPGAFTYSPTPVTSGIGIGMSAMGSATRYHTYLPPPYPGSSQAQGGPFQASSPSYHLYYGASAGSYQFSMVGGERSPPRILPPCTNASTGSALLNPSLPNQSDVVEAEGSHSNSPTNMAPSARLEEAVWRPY

Sequence | RUNX1 binding intensity
GCGCAGGTCCCGGATGTTGCGGACAGTATGAGGCAA | 1570
CCCAATTTCCTTTGCTCTGCTGTCTGCCAACCGCAA | 4340
CTTTGCAGGAAGCTGGGGTTCACCCACAGCCTTGTT | 878
GAAGGTTGTAGAGGAAGTGGTTTGTTCTTCCTCCTG | 1640
ACACCTCAGGCAGGATGTGGTAGGGGTTGCCCCAGA | 2700
AGCGGCCTGGGAGGAGGATGTGGTTACGTGGAGACC | 1510
GGTCCGGAAACGATTCTGGACCTGCGGGTATATCCA | 1070
ACCCCGGAAGTGTGGGCGCGGCTGCGGTTTAACCCG | 8200
GAAACCCCATGGGCAGGATGTGGGTGAGCTGTCTGG | 1280
AGCCGCCACTTCCTGTCTCTGCGGGTGCATGCTCTT | 3580
CTCTGAGCAGGAAGTGACAAAACCACGCAGGGCAGG | 1160
AGGGAGCCCTCCATTTCCTGCCCACATTTGTCACCT | 2260
CTGCTGGCGTTCCCGGATGTGCGGTGGCGGTGCTAC | 1570
GAGGAAGAGTCTTCCTGTAACCACTAGAGGGCGCTG | 960
GCCCCGGAAGCTCCTTAAGGAGGACCGTGTGGGTTT | 944
TCCCGGCGTTCTTCCGCTGGCTCAGCCGCAAGTACC | 1170
ACCACCCACTTCCCGCGCAGTTCCAAACCGCGACCA | 5270
GTCACAGGAAAGAAGGAGCCTCGCCTTAACCGCACC | 1310
GCTGCTTCCGGCCGCTGGTCGCAGGGCTGCGGGACT | 1760
CCCGCTACACAAGGCGGATGTGGTACCCTCACTTGT | 1530
TTCGGATTCCCGGAAGAACCCGCAGCAGCTCCCAGG | 1190
